Columns and labels:
[1] = target: Tyrosine-protein kinase CSK (Homo sapiens) (UniProt P41240); settings: at 1 µM;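 further: each value is an averaged inhibition reading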
[2] = target: T1, Discoidin domain-containing receptor 2 (Homo sapiens) (UniProt Q16832); settings: at 0.1 µM
T1 sequence (whole entry): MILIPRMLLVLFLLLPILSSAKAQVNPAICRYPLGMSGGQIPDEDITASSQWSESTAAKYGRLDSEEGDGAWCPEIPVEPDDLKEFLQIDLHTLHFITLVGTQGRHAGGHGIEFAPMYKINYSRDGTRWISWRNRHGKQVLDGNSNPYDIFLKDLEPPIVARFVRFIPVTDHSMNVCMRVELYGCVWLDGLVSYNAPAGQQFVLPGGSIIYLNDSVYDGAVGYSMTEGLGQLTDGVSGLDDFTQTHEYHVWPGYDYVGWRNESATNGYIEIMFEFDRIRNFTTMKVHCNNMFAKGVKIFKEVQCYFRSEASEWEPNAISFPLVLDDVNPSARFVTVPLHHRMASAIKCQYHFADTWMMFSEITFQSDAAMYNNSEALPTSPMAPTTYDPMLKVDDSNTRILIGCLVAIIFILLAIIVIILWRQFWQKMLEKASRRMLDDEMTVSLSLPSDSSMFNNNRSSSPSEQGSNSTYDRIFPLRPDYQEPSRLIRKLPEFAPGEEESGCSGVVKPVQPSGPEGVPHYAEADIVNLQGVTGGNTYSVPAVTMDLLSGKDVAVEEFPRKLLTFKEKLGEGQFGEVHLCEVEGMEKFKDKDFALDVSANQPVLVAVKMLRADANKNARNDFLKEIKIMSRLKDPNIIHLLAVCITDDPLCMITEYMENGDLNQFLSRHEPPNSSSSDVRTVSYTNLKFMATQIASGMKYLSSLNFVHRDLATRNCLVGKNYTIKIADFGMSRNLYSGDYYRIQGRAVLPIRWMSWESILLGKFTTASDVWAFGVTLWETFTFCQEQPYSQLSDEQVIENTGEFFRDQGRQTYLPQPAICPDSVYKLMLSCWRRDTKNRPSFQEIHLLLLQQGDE

[3] = target: T1, Discoidin domain-containing receptor 2 (Homo sapiens); settings: at 1 µM
[4] = target: Epidermal growth factor receptor (Homo sapiens) (UniProt P00533); settings: at 0.1 µM
Sequence of Epidermal growth factor receptor (Homo sapiens) (P00533 whole entry): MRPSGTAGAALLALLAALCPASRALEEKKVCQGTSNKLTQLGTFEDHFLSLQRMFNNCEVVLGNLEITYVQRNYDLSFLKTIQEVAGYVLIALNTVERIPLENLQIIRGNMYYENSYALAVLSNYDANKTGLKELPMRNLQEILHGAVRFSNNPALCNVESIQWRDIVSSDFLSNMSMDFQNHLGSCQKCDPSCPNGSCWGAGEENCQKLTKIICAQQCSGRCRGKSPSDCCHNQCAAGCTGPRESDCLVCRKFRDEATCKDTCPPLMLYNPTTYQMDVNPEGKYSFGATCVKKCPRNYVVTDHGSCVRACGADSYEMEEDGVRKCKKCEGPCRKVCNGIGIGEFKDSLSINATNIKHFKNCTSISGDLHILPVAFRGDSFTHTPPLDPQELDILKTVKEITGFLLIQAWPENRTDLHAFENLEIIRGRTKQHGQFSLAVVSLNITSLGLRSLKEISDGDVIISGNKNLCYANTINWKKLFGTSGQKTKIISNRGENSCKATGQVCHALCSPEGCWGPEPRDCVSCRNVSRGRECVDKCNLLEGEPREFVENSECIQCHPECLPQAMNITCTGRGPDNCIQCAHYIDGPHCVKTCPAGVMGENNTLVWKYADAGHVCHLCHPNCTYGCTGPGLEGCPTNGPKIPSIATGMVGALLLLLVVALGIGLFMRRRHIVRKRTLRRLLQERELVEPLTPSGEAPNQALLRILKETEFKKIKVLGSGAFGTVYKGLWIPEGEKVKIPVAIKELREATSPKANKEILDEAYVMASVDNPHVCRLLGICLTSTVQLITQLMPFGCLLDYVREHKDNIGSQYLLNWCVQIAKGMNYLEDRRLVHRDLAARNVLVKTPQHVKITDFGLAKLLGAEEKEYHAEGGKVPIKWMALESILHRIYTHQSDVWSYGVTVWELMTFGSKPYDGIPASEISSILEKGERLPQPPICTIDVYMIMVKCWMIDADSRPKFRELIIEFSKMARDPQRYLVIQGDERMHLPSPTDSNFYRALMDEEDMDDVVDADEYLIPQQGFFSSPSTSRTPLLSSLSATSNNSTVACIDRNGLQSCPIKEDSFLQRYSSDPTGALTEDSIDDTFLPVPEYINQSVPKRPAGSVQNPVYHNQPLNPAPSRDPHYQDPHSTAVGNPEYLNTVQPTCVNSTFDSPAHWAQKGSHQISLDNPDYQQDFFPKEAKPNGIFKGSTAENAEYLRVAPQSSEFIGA

[5] = target: Epidermal growth factor receptor (Homo sapiens) (UniProt P00533); settings: at 1 µM
[6] = test system: Epidermal growth factor receptor (Homo sapiens), P00533 [L858R]; settings: at 0.1 µM
Sequence of Epidermal growth factor receptor (Homo sapiens), P00533 [L858R] (P00533 whole entry L858R): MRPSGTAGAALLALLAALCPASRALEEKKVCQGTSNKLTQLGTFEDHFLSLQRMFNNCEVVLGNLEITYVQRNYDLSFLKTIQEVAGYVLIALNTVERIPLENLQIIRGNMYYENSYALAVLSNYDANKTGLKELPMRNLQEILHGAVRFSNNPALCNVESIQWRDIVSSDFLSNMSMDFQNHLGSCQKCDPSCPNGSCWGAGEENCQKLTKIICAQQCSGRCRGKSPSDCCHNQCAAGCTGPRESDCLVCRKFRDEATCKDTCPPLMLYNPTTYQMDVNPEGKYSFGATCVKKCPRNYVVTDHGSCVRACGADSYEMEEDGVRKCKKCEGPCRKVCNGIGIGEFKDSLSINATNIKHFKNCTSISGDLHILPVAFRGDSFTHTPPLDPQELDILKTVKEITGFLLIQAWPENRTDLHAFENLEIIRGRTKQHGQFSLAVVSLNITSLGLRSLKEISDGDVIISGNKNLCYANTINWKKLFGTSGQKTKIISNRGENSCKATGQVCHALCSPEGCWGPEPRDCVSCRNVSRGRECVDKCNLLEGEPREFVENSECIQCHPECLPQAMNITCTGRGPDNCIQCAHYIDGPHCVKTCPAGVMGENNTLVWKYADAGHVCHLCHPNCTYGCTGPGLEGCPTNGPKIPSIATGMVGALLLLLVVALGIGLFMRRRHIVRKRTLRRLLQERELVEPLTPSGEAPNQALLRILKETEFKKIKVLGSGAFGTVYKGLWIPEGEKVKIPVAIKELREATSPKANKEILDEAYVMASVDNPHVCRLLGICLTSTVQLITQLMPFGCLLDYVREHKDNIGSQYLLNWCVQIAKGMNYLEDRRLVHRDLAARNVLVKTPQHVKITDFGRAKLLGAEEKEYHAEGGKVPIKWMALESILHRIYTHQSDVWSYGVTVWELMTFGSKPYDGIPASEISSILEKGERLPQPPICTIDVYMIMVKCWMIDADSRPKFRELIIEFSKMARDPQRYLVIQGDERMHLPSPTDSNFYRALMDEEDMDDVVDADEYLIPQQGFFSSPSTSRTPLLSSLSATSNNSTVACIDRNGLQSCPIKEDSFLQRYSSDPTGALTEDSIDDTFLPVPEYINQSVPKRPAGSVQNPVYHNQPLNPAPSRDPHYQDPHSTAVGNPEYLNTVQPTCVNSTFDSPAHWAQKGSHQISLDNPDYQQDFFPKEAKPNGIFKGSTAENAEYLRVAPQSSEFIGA

[7] = test system: Epidermal growth factor receptor (Homo sapiens), P00533 [L858R]; settings: at 1 µM
[8] = test system: Epidermal growth factor receptor (Homo sapiens), P00533 [L861Q]; settings: at 0.1 µM
Sequence of Epidermal growth factor receptor (Homo sapiens), P00533 [L861Q] (P00533 whole entry L861Q): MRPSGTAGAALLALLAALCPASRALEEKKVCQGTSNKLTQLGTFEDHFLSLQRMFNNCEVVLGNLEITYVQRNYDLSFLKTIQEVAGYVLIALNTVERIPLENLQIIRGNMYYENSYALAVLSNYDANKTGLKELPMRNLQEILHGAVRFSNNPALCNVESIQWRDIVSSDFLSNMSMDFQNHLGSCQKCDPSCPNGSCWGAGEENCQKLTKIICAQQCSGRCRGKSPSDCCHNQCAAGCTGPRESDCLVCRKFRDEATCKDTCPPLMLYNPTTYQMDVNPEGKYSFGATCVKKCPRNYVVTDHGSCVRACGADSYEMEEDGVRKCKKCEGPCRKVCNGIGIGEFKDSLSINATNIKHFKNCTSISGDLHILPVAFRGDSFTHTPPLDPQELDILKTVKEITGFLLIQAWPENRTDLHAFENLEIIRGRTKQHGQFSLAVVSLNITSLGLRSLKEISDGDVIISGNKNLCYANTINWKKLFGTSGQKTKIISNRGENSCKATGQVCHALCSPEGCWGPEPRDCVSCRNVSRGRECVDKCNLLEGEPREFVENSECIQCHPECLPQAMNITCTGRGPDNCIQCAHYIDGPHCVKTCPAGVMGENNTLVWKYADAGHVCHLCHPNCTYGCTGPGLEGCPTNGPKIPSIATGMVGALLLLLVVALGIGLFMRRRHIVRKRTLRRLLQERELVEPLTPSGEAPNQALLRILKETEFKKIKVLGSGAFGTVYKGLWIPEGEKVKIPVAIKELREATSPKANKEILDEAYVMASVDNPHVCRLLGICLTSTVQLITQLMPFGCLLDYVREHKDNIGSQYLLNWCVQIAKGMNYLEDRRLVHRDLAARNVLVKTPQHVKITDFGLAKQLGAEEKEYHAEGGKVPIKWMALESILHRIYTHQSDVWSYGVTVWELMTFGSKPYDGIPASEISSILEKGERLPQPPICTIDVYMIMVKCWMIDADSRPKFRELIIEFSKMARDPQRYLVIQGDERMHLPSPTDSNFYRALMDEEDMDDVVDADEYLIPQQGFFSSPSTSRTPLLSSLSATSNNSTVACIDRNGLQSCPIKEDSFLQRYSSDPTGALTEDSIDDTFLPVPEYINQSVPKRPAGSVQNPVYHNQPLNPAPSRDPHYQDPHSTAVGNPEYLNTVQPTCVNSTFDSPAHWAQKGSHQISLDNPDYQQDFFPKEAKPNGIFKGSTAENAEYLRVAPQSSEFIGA

[9] = test system: Epidermal growth factor receptor (Homo sapiens), P00533 [L861Q]; settings: at 1 µM
[10] = test system: Epidermal growth factor receptor (Homo sapiens), P00533 [T790M]; settings: at 0.1 µM
Sequence of Epidermal growth factor receptor (Homo sapiens), P00533 [T790M] (P00533 whole entry T790M): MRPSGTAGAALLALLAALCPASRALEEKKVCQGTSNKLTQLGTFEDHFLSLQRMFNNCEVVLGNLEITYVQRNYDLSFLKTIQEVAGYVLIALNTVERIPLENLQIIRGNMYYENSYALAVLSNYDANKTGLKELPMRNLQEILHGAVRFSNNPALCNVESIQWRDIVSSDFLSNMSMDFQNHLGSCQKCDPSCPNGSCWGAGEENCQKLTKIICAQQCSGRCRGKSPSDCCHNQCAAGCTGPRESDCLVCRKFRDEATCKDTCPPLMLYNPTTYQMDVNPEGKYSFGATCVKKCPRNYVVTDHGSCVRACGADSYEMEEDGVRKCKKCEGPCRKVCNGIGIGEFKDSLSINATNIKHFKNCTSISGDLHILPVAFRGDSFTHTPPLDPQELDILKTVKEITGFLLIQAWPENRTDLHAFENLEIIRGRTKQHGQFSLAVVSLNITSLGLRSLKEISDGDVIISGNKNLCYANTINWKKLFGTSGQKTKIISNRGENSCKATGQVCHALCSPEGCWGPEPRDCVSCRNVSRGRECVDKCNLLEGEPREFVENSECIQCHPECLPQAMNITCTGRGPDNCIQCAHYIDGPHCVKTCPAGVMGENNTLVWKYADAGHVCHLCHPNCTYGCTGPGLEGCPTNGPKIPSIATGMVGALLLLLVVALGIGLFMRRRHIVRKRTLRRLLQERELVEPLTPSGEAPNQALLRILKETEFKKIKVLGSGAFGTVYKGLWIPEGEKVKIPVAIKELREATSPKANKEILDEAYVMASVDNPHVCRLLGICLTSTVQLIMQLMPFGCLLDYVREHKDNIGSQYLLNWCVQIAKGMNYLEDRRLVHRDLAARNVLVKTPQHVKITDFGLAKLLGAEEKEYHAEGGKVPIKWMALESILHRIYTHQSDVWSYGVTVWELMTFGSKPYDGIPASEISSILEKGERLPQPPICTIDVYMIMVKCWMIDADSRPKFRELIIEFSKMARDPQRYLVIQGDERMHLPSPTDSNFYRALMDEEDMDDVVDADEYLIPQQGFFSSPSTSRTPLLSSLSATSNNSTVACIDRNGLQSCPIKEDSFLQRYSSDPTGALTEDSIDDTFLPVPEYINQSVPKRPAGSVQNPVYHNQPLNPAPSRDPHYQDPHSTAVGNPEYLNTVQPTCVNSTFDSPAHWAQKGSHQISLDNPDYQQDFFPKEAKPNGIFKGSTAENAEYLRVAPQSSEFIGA

[11] = test system: Epidermal growth factor receptor (Homo sapiens), P00533 [T790M]; settings: at 1 µM
[12] = test system: Epidermal growth factor receptor (Homo sapiens), P00533 [L858R,T790M]; settings: at 0.1 µM
[13] = test system: Epidermal growth factor receptor (Homo sapiens), P00533 [L858R,T790M]; settings: at 1 µM
[14] = target: Ephrin type-A receptor 2 (Homo sapiens) (UniProt P29317); settings: at 0.1 µM
[15] = target: Ephrin type-A receptor 2 (Homo sapiens) (UniProt P29317); settings: at 1 µM
[16] = target: T2, Ephrin type-A receptor 3 (Homo sapiens) (UniProt P29320); settings: at 0.1 µM
T2 sequence (whole entry): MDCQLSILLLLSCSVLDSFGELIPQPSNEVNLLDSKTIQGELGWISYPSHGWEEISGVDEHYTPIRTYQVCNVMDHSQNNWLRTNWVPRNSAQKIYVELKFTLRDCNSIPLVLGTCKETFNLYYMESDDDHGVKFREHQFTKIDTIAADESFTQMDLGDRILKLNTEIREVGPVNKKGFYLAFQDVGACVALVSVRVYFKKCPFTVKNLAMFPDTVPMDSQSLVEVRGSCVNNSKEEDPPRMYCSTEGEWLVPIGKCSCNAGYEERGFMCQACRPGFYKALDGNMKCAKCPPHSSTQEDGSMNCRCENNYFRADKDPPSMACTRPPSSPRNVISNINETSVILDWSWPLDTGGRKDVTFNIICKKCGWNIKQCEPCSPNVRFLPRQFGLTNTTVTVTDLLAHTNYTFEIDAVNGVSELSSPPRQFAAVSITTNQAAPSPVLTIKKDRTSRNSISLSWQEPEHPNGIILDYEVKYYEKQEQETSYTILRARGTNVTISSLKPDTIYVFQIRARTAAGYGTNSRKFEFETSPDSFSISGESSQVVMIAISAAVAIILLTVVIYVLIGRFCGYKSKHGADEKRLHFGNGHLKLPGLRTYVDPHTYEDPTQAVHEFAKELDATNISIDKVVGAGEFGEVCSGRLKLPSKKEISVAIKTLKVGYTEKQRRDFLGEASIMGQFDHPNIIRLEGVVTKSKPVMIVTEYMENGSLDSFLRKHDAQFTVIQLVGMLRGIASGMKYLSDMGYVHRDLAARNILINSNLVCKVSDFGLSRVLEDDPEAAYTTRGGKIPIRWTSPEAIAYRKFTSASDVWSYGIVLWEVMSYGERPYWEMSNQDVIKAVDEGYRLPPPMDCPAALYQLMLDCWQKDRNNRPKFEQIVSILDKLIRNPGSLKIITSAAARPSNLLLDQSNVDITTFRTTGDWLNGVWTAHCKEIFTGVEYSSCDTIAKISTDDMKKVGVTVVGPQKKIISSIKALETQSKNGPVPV

[17] = target: T2, Ephrin type-A receptor 3 (Homo sapiens); settings: at 1 µM
[18] = target: Ephrin type-A receptor 4 (Homo sapiens) (UniProt P54764); settings: at 0.1 µM
[19] = target: Ephrin type-A receptor 4 (Homo sapiens) (UniProt P54764); settings: at 1 µM
[20] = target: T3, Ephrin type-B receptor 2 (Homo sapiens) (UniProt P29323); settings: at 0.1 µM;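 further: reported as mean inhibition of EPHB2, from the GSK PKIS dataset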
T3 sequence (whole entry): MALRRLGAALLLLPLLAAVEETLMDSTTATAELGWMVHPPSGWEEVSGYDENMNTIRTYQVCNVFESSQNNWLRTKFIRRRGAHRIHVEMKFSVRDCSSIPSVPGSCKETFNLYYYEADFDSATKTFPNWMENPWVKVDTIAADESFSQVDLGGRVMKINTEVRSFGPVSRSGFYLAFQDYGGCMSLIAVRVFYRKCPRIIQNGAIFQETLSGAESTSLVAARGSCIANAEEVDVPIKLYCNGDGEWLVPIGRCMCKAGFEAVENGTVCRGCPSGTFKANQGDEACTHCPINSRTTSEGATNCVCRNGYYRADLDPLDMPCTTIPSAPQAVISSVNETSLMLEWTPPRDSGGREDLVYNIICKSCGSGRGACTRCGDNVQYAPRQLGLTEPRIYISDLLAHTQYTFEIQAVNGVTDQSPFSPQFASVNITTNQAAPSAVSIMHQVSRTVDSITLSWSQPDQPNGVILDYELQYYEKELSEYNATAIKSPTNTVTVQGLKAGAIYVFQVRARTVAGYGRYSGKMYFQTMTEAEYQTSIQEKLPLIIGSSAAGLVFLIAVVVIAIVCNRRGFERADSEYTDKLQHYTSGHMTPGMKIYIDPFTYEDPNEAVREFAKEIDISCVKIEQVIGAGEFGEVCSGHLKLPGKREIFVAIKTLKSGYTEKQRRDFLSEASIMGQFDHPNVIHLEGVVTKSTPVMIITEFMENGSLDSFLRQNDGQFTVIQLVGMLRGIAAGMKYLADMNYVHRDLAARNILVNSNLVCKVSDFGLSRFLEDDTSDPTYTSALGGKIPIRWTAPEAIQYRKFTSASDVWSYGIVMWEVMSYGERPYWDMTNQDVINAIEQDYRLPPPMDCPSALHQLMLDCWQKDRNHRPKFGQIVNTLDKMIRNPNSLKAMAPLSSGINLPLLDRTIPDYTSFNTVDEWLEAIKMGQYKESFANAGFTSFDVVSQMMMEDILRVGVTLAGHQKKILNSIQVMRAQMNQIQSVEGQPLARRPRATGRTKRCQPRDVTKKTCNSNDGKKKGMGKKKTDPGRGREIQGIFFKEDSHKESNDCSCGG

SMILES | inhibition [1] [%] | inhibition [2] [%] | inhibition [3] [%] | inhibition [4] [%] | inhibition [5] [%] | inhibition [6] [%] | inhibition [7] [%] | inhibition [8] [%] | inhibition [9] [%] | inhibition [10] [%] | inhibition [11] [%] | inhibition [12] [%] | inhibition [13] [%] | inhibition [14] [%] | inhibition [15] [%] | inhibition [16] [%] | inhibition [17] [%] | inhibition [18] [%] | inhibition [19] [%] | inhibition [20] [%]
COc1cc2c(cc1Nc1nc(N3CCc4ccccc43)c3cc[nH]c3n1)N(C(=O)CN(C)C)CC2 | 0.41 | 0.28 | 0.74 | -0.08 | 1.28 | 1.45 | 2.18 | 1.47 | -0.39 | 1.57 | 2.36 | 3.77 | 9.23 | 2.22 | 2.11 | 2.13 | 0.93 | 3.39 | 6.36 | 2.81
CCc1cccc(NC(=O)Nc2ccc(Oc3ccc4nc(NC(=O)OC)[nH]c4c3)cc2)c1 | 3.75 | 78 | 80.2 | 8 | 7.33 | 2.52 | 5.42 | 0.96 | 2.05 | 1.06 | 1.6 | 3.59 | 4.31 | 49.4 | 65.7 | 13.9 | 10.1 | 52.3 | 72.3 | 44.5
COc1cc2ncn(-c3cc(OCc4ccccc4Cl)c(C(N)=O)s3)c2cc1OC | 4.61 | 0.71 | 0.75 | 2.48 | 8.81 | 1.49 | 13.4 | -0.11 | 5.11 | -1.99 | 0.02 | -1.12 | 1.19 | -2.86 | -1.31 | -1.62 | 0.98 | 0.5 | 7.32 | 2
CCn1c(-c2nonc2N)nc2c(N3CCCC3)nccc21 | -3.39 | 0.93 | 1.39 | 9.47 | 13 | -0.34 | -1.9 | 0.82 | 2.63 | -1.01 | -1.06 | 0.11 | 0.62 | -5.01 | -4.35 | -5.79 | -2.29 | -6.53 | -8.11 | -2.18
COc1ccc(-c2ccncc2)cc1C(N)=O | 2.12 | 2.19 | 2.53 | 4.47 | 4.86 | 5.16 | 4.73 | 4.48 | 6.9 | 0.43 | 2.61 | 3.26 | 3.22 | 0.83 | 0.98 | 2.75 | 4.65 | 6.67 | 8.05 | 5.39
NS(=O)(=O)c1ccc(N/N=C2\C(=O)Nc3ccc(C(=O)NCCc4c[nH]cn4)cc32)cc1 | 9.56 | 1.41 | 5.19 | 2 | 4.43 | 5.09 | 5.32 | 3.18 | 3.48 | 2.7 | 1.79 | 3.11 | 5.71 | 1.93 | 1.88 | 7.18 | 8.06 | 10.7 | 16.3 | 11.4
CCn1c(-c2nonc2N)nc2c(C#CC(C)(C)O)nc(CN3CCCC3)cc21 | -4.12 | 1.3 | 5.64 | 1.34 | 1.12 | -0.22 | -1.48 | -1.77 | -4.01 | -2.21 | -1.46 | -1.08 | 0.28 | -1.52 | -2.75 | -2.69 | 1.11 | -7.89 | -5.06 | -4.91
Cc1ccc(C(=O)NC2CCCCC2)cc1-c1ccc(C(=O)NCC2CC2)cc1 | 1.73 | 3.79 | 6.99 | 10.6 | 14.3 | 1.02 | 0.13 | 1.18 | 0.87 | 0.94 | -2.05 | -0.59 | -0.67 | 2.02 | 1.67 | 5.5 | 5.14 | 8.35 | 3.57 | 6.79
COc1cc(C)c(NC(=O)CN(C)C)cc1Nc1nc(Nc2cccc(F)c2C(N)=O)c2cc[nH]c2n1 | -0.35 | 2.03 | 0.4 | -1.1 | 5.3 | 1.75 | 6.19 | 2.96 | 5 | 5.98 | 30.3 | 14.3 | 54.2 | 0.91 | -1.18 | 3.57 | 1.85 | 6.35 | -1.05 | 4.98
Nc1nc(-c2ccc3c(c2)C(=Cc2cc(Br)c(O)c(Br)c2)C(=O)N3)cs1 | -6.6 | 0.46 | 2.46 | 0.84 | 5.53 | -3.68 | 8.58 | 0.03 | 1.67 | -1.77 | -1.57 | -0.73 | 3.93 | -4.92 | -4.26 | -6.05 | -2.41 | -6.57 | -2.56 | -3.26
NC(=O)c1ccc(-c2nc(-c3ccccn3)c(-c3ccc4c(c3)OCO4)[nH]2)cc1 | 6.81 | 2.6 | 4.42 | 2.11 | 4.7 | 4.74 | 3.79 | 2.1 | 2.01 | -0.51 | 1.62 | 3.52 | -0.97 | -0.18 | -0.13 | 3.83 | 1.89 | 7.63 | 7.96 | 6.11
O=C1NC(=O)C(c2cccc(Cl)c2)=C1Nc1ccc(O)c(Cl)c1 | -5.59 | -1.25 | -1.13 | -0.21 | 1.12 | -2.01 | -0.47 | -0.43 | -0.33 | -0.72 | -0.85 | 0.92 | 0.61 | 0.74 | 1.32 | 0.53 | -2.04 | 1.17 | -8.81 | -3.19
CCn1c(-c2nonc2N)nc2cncc(C(=O)N3CCNCC3)c21 | 4.45 | 1.63 | 1.68 | 1.08 | 2.62 | 3.95 | 3.98 | 3.22 | 5.49 | 2.68 | 3.72 | 0.98 | 3.56 | 1.29 | 1.16 | 3.57 | 2.79 | 9.14 | 11.3 | 10.1

Source: ChEMBL document CHEMBL1961873, “Compounds: GSK PKIS; Assays: Nanosyn kinase panel” (2012)
